Cruzain Triton = cruzain (T. cruzi) inhibition with detergent. AID 1478. P25779. Potency, µM, for inactives: max response, negative = inhibition, most hits filed as inhibitors. 0.43% of 200,000 active. purified cruzain, Z-FR-AMC fluorescence, 0.01% Triton;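 note: plate controls were neutral wells for no effect and buffer without enzyme for full effect; nearly all actives have a fitted effect of over 40% in size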
Target sequence (P25779 123-467 limits assumed): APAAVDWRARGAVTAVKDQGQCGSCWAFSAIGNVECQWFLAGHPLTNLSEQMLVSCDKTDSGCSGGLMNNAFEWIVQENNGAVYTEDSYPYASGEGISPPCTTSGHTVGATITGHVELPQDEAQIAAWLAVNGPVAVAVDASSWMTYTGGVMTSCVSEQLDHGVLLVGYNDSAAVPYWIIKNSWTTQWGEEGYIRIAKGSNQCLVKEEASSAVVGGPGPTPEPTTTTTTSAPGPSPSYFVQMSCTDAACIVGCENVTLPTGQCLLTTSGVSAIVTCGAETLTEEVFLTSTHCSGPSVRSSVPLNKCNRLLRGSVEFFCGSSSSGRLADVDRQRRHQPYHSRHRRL
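Z-FR-AMC hydrolysis (2 uM substrate) by cruzain (1.5 nM) monitored kinetically at ex 360/em 450 nm after 15 min room-temperature compound exposure; 0.01% Triton X-100, pH 5.5, 5 mM DTT.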
Cruzain noTriton = inhibitors of Trypanosoma cruzi cruzain without detergent | Potency, µM, inactives show max response, negative = inhibition, actives largely listed as inhibitors | purified cruzain, Z-FR-AMC fluorescence, no detergent | P25779 | 2.3% of 200,000 active;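 note: plate controls were enzyme without inhibitor for no effect and buffer without enzyme for full effect; nearly all actives have a fitted effect of over 40% in size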
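Detergent-free condition (0.00005% Triton X-100) in acetate buffer pH 5.5 with DTT. 1.5 nM enzyme and compound were pre-mixed 15 min, then 2 uM Z-FR-AMC substrate added; reaction progress from fluorescence change between first and third reads (60 s).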
Active calls of the source: *; ? = inconclusive. A selection: hits, their analogues and other compounds. The true share with any hit is near 2.4%. Calls come from the whole dose curve; as a rule, active = well fitted curve in the direction sought with a large enough effect; inconclusive = small, poorly fitted or top-dose-only effect, or another doubt; inactive = no such curve, though single readings can be large; an effect the other way counts as inactive or inconclusive. Potency is the fitted concentration of half-maximal effect.

SMILES	Cruzain Triton	Cruzain noTriton
COc1ccc(-c2csc(N3C(=O)CNC3=S)n2)cc1	-2%	?
N#Cc1ccc(C(=O)Nc2ccc(Cl)c(-c3nc4cc(Cl)ccc4o3)c2)c(F)c1	-3%	8%
COc1cc(NC(=O)c2cccs2)c(C(=O)OCC(=O)c2cc(C)n(-c3ccc(F)cc3)c2C)cc1OC	-2%	4µM*
CCOc1ccc(-n2c(SCC(=O)Nc3cc(OC)c([N+](=O)[O-])cc3C)nc3ccccc32)cc1	-2%	7.9µM*
C=C(C)CSc1nc(-c2ccccc2)cc(-c2ccc(OC)cc2)c1C#N	-4%	-29%
CCS(=O)(=O)Nc1ccc(-c2cn3c(C)csc3n2)cc1	-2%	-19%
O=C(CSc1nc(=O)[nH]c2c1CCC2)NCc1ccc(Cl)cc1	0%	0%
COc1ccc(C2c3c(ccc4ccccc34)Oc3ncn4nc(-c5ccco5)nc4c32)cc1 (stereo unspecified)	2%	?
COc1ccc(-c2nc(SCC(=O)NC(C)CCc3ccccc3)n[nH]2)cc1 (stereo unspecified)	-3%	-8%
CCc1ccc(NC(=O)c2cc(-c3ccc(OC)cc3)on2)cc1	0%	13µM*
CC(C)(C)C(=O)CSc1nc2c(c(-c3cccs3)c1C#N)CCC2	-4%	25µM*
CN1[C@@H]2CC[C@@H]1CC(OC(=O)[C@H](CO)c1ccccc1)C2 (stereo partly specified)	1%	-2%
Cc1cc(NC(=O)c2cc(-c3cccc(Cl)c3)on2)no1	5%	20µM*
Cc1ccc(NC2(c3ccccc3)C(=O)c3ccccc3C2=O)cc1F	-8%	-18%
COc1ccc(CNC(=O)C(C)n2nc(C)c3sc4ccccc4c3c2=O)cc1OC (stereo unspecified)	-3%	-2%
CC(C)(C)C(=O)Oc1cc(N)n(S(=O)(=O)c2ccc(F)cc2)n1	-3%	2%
CC(=O)N1c2ccc(S(=O)(=O)N3CCCCCC3)cc2CC1C(=O)NCc1ccccc1 (stereo unspecified)	1%	1%
CC1=C(C(=O)Nc2ccccc2C)C(c2ccncc2)n2nc(SCc3ccccc3)nc2N1 (stereo unspecified)	0%	-16%
COc1ccc(N2CCN(C(=O)c3ccncc3)CC2)cc1	6%	2%
Cc1cccc(C)c1NC(=O)c1oc2c(c1C)-c1nn(Cc3ccccc3)cc1CC2	-5%	12%
Cc1oc(C)c2c(=O)cc(-c3ccc4c(c3)OCO4)cc(OC(=O)c3ccccc3Br)c12	-9%	16µM*
Cc1c(C(=O)Nc2ccc(F)cc2)oc2ccc(S(=O)(=O)N3CCCCCC3)cc12	0%	32µM*
CCc1ccccc1NC(=O)CCCN1C(=O)COc2ccc(C)cc21	-4%	-5%
CN(C)c1ccc(CNC(=O)c2cccc(NC(=O)N3CCSc4ncccc43)c2)cc1	-18%	-22%
COc1ccc(NC(=O)/C(C#N)=C\c2cc(C)n(-c3ccc(Oc4ccc([N+](=O)[O-])cn4)cc3)c2C)cc1	1%	7.9µM*
SMILES	Cruzain Triton	Cruzain noTriton
CCC(=O)Nc1ccc(/C(C)=N\NC(=O)c2ccc(C)s2)cc1	-6%	-6%
COc1ccc(C(CNC(=O)c2oc3ccc(C)cc3c2C)N2CCOCC2)cc1 (stereo unspecified)	-2%	1%
Cc1ccc(CNC(=O)c2cccn2-c2nnc(N3CCCCC3)s2)cc1	-2%	-5%
CC(C)CON=O	2%	-7%
COc1ccc2c(c1)c1c(c(=O)n(-c3ccc(C)cc3)c(=O)n1CC(=O)N1CCCC1)n2C	-2%	3%
CC(C)c1cccc2cc3c(nc12)-c1cccc(=O)n1C3	-6%	?
CCOC(=O)c1c(C)[nH]c(C(=O)COC(=O)CNC(=O)c2ccccc2Cl)c1C	11µM*	13µM*
COc1cc(C(CC(=O)Nc2cc(C)ccc2C)N2Cc3ccccc3C2=O)cc(OC)c1OC (stereo unspecified)	-3%	14%
COc1ccc(Cn2c(O)c(C=Nc3ccc(O)cc3)c3ccccc3c2=O)cc1	-3%	25µM*
C=C(C)C(O)/C=C/c1ccc(C(F)(F)F)cc1 (stereo unspecified)	1%	-6%
COc1ccc(NC(=O)c2cc(C(C)=O)n3ccccc23)cc1	-6%	-11%
O=C(CSc1nc(=O)[nH]c2c1CCC2)NCc1ccc(F)cc1	-1%	7%
O=[N+]([O-])c1ccc(-c2cn(-c3ccc(Cl)cc3)c(=S)[nH]2)cc1	-1%	?
CCCOc1ccc(-c2nonc2NC(=O)c2oc3ccc(Cl)cc3c2C)cc1OCCC	-1%	-1%
Cc1coc2cc3oc(=O)c(CC(=O)NCc4ccccc4)c(C)c3cc12	1%	12%
Cc1ccc(Cc2nc3ccccc3nc2SCC(=O)N2CCCc3ccccc32)cc1	-1%	-9%
CC(C)c1nn2c(=O)cc(COC(=O)c3cccc(NC(=O)c4ccccc4F)c3)nc2s1	0%	2%
COC(=O)c1c(-n2c(C)cc(C=O)c2C)sc2c1CCCC2	4%	7.9µM*
O=C1CC(SCc2nc3ccccc3[nH]2)C(=O)N1c1ccc(Cl)cc1 (stereo unspecified)	-9%	-3%
Cc1cc(C)c(Nc2cc(S(=O)(=O)O)c(N)c3c2C(=O)c2ccccc2C3=O)c(C)c1	25µM*	?
c1cc(CCN2CCCCC2)ccn1	5%	-1%
Cc1ccc(-c2nnc(NCc3nc4ccccc4[nH]3)c3ccccc23)cc1S(=O)(=O)N1CCCCC1	-2%	13µM*
CCNc1oc(-c2cccc3ccccc23)nc1C#N	3%	11%
Cc1ccc(S(=O)(=O)c2c(O)cc(C)c(NS(=O)(=O)c3ccc(Br)cc3)c2C)cc1	-1%	?
CCCNC(=O)c1cc(-c2ccco2)on1	-3%	-15%
SMILES	Cruzain Triton	Cruzain noTriton
Cc1cc(C)nc(NC(=NCCc2c[nH]c3ccccc23)NC(=O)Nc2ccc(Cl)c(Cl)c2)n1	-2%	7.9µM*
O=C(N/N=C/c1ccccc1Cl)c1n[nH]c2c1CCCC2	0%	25µM*
CCc1cc2c(=O)c(-c3cnn(-c4ccccc4)c3)c(C)oc2cc1OCC(=O)Nc1ccc(F)c(F)c1	-1%	25µM*
COc1cccc(OCc2nc3c4cnn(-c5ccccc5)c4ncn3n2)c1	8%	25µM*
COc1ccc2c3c([nH]c2c1)[C@H]1C[C@@H]2[C@@H](C[C@@H](O)[C@H](OC)[C@H]2C(=O)O)CN1CC3	3%	3%
CCc1ccc(NC(=O)Cn2c(=O)n(Cc3nc(-c4ccccc4)no3)c(=O)c3cc4c(cc32)OCO4)cc1	-2%	16µM*
COc1cccc(/C=N/NC(=O)c2cccc([N+](=O)[O-])c2)c1OS(=O)(=O)c1ccccc1	0%	-18%
CCN(CC)C(=O)c1ccc2c(c1)N(Cc1ccc(C(F)(F)F)cc1)C(=O)c1ccccc1S2	-17%	?
CNC(=O)c1[nH]cnc1C(=O)Nc1ccccc1C	2%	-6%
c1ccc(N2CCN(Cc3nnc(-c4ccc5c(c4)OCO5)o3)CC2)cc1	-1%	-2%
CC[C@H]1NC(=O)c2cc(S(N)(=O)=O)c(Cl)cc2N1	0%	5%
c1ccc(-n2nnnc2-n2cnc3ccccc32)cc1	3%	8%
Cc1ccc(NS(=O)(=O)c2ccc3c(c2)N(C)C(=O)CC(=O)N3C)cc1Cl	-8%	3%

Bioassay records deposited in PubChem BioAssay by National Center for Advancing Translational Sciences (NCATS).
